In PubChem BioAssay (NCATS):
Values without a mark were called inactive. Results filed as inconclusive are left out. A call without a number means that no potency is given here. The source made the active and inactive calls. Unless noted, the call rests on the fitted dose curve; in most records, active means well fitted curve in the direction sought with a large enough effect; inconclusive means small, poorly fitted or top-dose-only effect, or another doubt; inactive means no such curve, though single readings can be large; an effect the other way counts as inactive or inconclusive.

Experiments:
[1] = biological target: Cytochrome P450 3A4 (Homo sapiens) (UniProt P08684); assay: qHTS Assay for Inhibitors and Substrates of Cytochrome P450 3A4 (AID 884); further: potency means the concentration at half of the fitted maximal effect; nearly all actives have a fitted effect of over 50% in size
In short: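 Luminescent readout of luciferin produced by CYP3A4 (20 nM) dealkylation of Luciferin-PPXE, 25 uM (its KM). NADPH-driven reaction ran 60 min at RT after 10 min compound preincubation; data scaled to 57 uM ketoconazole as 100% inhibition.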

[2] = biological target: Cytochrome P450 3A4 (Homo sapiens) (UniProt P08684); assay: qHTS Assay for Activators of Cytochrome P450 3A4 (AID 885); further: nearly all actives have a fitted effect of over 65% in size
In short: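 CYP3A4 activity: Luciferin-PPXE O-dealkylation, 25uM substrate, 200mM KPO4, RT throughout. Read-out is luciferase luminescence; higher values reflect activation.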

[3] = tested on: Zika virus NS2B-NS3 protease; assay: Primary screen GU AMC qHTS for Zika virus inhibitors (AID 1347154); further: nearly all actives have a fitted effect of over 70% in size
In short: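 Fluorogenic AMC-substrate cleavage by noncovalent NS2B-NS3 protease complex (25 nM, pH 8.0 Tris buffer with Tween 20) followed for 15 minutes at room temperature (~20% conversion). Percent inhibition from ex340/em450 signal change, fitted by 4-parameter Hill equation.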

[4] = Confirmatory screen GU Rhodamine qHTS for Zika virus inhibitors qHTS (AID 1347157); further: potency means the concentration at half of the fitted maximal effect; nearly all actives have a fitted effect of over 70% in size
In short: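 A qHTS format was used, with compound concentrations ranging up to 114 microM. Each compound was preincubated with 25 nM NS2B-NS3 protease, and the substrate was then added at 1.5 microM. Curves were fitted with a 4-parameter Hill model.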

[5] = ZIKV-mCherry secondary qHTS for Zika virus inhibitors (AID 1347158); further: top concentration of the series differs between compounds
In short: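 This orthogonal imaging screen measured ZIKV-mCherry infection of Vero cells exposed to compound, MOI 1, 48-72 h. Percent infection came from segmented nuclei scored mCherry-positive above 3 SD of negative controls.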

[6] = Confirmatory screen NINDS Rhodamine qHTS for Zika virus inhibitors (AID 1347161); further: potency means the concentration at half of the fitted maximal effect; nearly all actives have a fitted effect of over 60% in size
In short: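 Single-chain NS2B-NS3 protease, 25 nM, pH 8.0; compounds preincubated 15 min. Activity: Rhodamine110 release from 1.5 microM substrate over 15 min, room temperature, data fitted to 4-parameter Hill.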

[7] = tested on: Zika virus NS2B-NS3 protease (linked); assay: 384 well plate NINDS AMC confirmatory qHTS for Zika virus inhibitors (AID 1347163); further: potency means the concentration at half of the fitted maximal effect; nearly all actives have a fitted effect of over 50% in size
In short: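 Enzyme (5, 30 or 60 nM final) first met test compounds for ~15 min. The AMC-tagged peptide Ac-VKTGKR-AMC followed at 30 microM. Fluorescence was then recorded at 25 min and scaled against no-enzyme and no-inhibitor wells.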

[8] = tested on: Zika virus NS2B-NS3 protease (linked construct); assay: 384 well plate NINDS Rhodamine confirmatory qHTS for Zika virus inhibitors (AID 1347164);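 further: fluorescence from protease cleavage of Ac-LKRR-rhodamine 110 substrate; potency means the concentration at half of the fitted maximal effect; nearly all actives have a fitted effect of over 65% in size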
In short: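 Linked NS2B-NS3 protease (final 5, 30 or 60 nM) preincubated ~15 minutes with compounds, then 10 microM Ac-LKRR-Rhodamine 110 added. Fluorescence (485/538 nm) read after 25 minutes at room temperature, normalized to no-enzyme and no-inhibitor controls.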

[9] = Tertiary RLuc qRT-PCR qHTS assay for Zika virus inhibitors (AID 1347169); further: top concentration of the series differs between compounds; nearly all actives have a fitted effect of over 55% in size
In short: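 Vero cells (1,000/well) infected with recombinant ZIKV-RLuc (Cambodian) at MOI 1-2 after compound addition, 48-72 hrs at 37 degrees C. Live-cell Renilla luciferase substrate added; luminescence read after 1-1.5 hrs.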

[10] = biological target: Glucocorticoid receptor (Homo sapiens) (UniProt P04150); assay: GR-GFP Redistribution (AID 450;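 active means compounds whose dose series gives a full or clear partial fitted curve of increased nuclear translocation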; further: potency means the concentration at half of the fitted maximal effect); conditions: U2OS GR-GFP nuclear translocation, laser cytometry, 2 h
[11] = biological target: Glucocorticoid receptor (Homo sapiens) (UniProt P04150); assay: GR-EFC Redistribution (AID 451; calls by dose curve; further: potency means the concentration at half of the fitted maximal effect); conditions: CHO-K1 GR-EFC translocation, beta-gal luminescence, 2 h
In short: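 Translocation of GR-ED fusion to nuclear EA restores b-gal, read by luminescence after 1 h room-temperature detection. Engineered CHO-K1 biosensor cells, 1,000/well, exposed 2 h at 37 C to titrations up to 46 uM final.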

[12] = biological target: Mitogen-activated protein kinase 10 (Mus musculus) (UniProt Q61831); assay: JNK3 AlphaScreen Assay (AID 530; active means well fitted curve in either direction with a large enough effect, not every such curve was filed as active;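 further: kinase came from lysate of stimulated human HepG2 cells; signal reports phosphorylation of biotinylated GST-cJun 1-79 at Ser73 with 10 µM ATP; series mostly up to about 57 µM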)
In short: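 Kinase buffer: 20 mM Tris-HCl pH 7.6, 10 mM MgCl2, 1 mM DTT, 0.1 mM Na3VO4, 0.01% Tween-20; ATP 10 uM. Substrate biotin-GST-cJun(1-79), enzyme from activated HepG2 lysates. Detection by Ser73 phospho-antibody AlphaScreen.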

[13] = biological target: 3',5'-cyclic-AMP phosphodiesterase 4B (Homo sapiens) (UniProt Q07343); assay: qHTS Assay for Inhibitors of PDE-IV (AID 607; active means well fitted activation curve with a large enough effect in the main read-out, with a control signal flat, not every such curve was filed as active)
In short: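 ACTOne HEK293 cells carry a modified cAMP-gated CNG channel and express endogenous PDE4; plated 1000 cells/well, compounds up to 22.9 uM final. Membrane-potential dye fluorescence (ex 535/em 590) was read; parental cells received 10 uM forskolin + 100 uM RO 20-1724.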

[14] = biological target: Ubiquitin carboxyl-terminal hydrolase 1 (Homo sapiens) (UniProt O94782); assay: Inhibitors of USP1/UAF1: Pilot qHTS (AID 504865);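 further: rhodamine fluorescence freed from ubiquitin-rhodamine substrate followed over time; top concentration of the series differs between compounds; nearly all actives have a fitted effect of over 35% in size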
In short: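 USP1/UAF1 complex at 1 nM preincubated 15 min at room temperature with compound, then Ub-Rho substrate added at 150 nM final. Fluorescence (480/540 nm) read kinetically in 50 mM HEPES pH 7.8, 0.5 mM EDTA, 1 mM TCEP, 0.1 mg/ml BSA, 0.01% Tween-20.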

[15] = biological target: DNA dC->dU-editing enzyme APOBEC-3G (Homo sapiens) (UniProt Q9HC16); assay: qHTS for inhibitors of Vif-A3G interactions: Validation (AID 588379)
In short: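 Yellow fluorescence (Ex 488, Em 500-530) of Vif-coexpressing HeLa A3G-eYFP cells, scanned by Acumen cytometer, reports blocked A3G degradation. Cells plated at 700/well overnight at 37 deg C before compound addition, then a further overnight compound incubation at 37 deg C.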

Cytochrome P450 3A4 (Homo sapiens), sequence (P08684 whole entry, looked up): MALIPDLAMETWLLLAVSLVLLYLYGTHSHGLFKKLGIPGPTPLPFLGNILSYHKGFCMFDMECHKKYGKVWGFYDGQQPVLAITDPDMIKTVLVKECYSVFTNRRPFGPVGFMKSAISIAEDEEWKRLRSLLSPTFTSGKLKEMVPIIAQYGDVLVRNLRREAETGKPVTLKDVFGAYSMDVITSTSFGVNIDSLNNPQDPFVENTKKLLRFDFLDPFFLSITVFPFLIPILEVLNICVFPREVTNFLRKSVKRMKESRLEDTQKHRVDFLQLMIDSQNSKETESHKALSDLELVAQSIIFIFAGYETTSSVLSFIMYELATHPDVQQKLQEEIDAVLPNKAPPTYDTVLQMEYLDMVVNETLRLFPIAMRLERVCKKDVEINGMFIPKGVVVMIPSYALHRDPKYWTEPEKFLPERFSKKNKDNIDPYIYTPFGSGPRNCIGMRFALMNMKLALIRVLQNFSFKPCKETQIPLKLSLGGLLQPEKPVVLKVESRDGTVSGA
Glucocorticoid receptor (Homo sapiens), sequence (P04150 whole entry, looked up, the tested form may be a part): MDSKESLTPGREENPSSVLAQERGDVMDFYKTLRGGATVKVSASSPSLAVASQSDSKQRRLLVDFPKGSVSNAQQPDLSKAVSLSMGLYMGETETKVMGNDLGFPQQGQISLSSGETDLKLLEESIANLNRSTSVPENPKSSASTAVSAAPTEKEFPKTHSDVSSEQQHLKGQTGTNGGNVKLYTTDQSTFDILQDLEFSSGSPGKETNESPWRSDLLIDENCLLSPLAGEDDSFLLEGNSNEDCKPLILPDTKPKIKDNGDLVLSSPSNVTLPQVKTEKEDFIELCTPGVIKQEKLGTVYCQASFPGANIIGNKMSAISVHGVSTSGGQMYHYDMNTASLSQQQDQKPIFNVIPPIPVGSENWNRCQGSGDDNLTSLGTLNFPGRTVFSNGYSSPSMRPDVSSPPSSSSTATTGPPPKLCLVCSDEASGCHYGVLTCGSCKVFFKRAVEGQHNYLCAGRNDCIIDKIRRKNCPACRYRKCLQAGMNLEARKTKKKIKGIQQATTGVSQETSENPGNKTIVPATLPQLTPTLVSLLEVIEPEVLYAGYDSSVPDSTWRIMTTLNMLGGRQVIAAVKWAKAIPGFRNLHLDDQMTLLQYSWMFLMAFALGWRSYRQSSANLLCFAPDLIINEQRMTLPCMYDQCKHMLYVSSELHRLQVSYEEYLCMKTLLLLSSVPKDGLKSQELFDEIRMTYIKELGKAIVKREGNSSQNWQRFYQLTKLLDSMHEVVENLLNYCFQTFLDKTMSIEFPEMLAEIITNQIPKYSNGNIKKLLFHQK
DNA dC->dU-editing enzyme APOBEC-3G (Homo sapiens), sequence (Q9HC16 whole entry, looked up): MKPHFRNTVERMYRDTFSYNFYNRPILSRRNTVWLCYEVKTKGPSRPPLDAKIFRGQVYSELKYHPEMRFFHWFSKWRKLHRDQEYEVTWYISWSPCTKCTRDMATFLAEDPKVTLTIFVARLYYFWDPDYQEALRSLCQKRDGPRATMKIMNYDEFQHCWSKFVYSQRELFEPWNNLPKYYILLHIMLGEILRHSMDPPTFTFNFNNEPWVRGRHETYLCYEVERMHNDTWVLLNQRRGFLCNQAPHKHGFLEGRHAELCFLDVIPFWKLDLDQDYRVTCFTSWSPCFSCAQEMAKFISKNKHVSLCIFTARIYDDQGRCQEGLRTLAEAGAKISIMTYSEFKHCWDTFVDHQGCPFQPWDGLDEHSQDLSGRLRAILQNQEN
3',5'-cyclic-AMP phosphodiesterase 4B (Homo sapiens), sequence (Q07343 whole entry, looked up): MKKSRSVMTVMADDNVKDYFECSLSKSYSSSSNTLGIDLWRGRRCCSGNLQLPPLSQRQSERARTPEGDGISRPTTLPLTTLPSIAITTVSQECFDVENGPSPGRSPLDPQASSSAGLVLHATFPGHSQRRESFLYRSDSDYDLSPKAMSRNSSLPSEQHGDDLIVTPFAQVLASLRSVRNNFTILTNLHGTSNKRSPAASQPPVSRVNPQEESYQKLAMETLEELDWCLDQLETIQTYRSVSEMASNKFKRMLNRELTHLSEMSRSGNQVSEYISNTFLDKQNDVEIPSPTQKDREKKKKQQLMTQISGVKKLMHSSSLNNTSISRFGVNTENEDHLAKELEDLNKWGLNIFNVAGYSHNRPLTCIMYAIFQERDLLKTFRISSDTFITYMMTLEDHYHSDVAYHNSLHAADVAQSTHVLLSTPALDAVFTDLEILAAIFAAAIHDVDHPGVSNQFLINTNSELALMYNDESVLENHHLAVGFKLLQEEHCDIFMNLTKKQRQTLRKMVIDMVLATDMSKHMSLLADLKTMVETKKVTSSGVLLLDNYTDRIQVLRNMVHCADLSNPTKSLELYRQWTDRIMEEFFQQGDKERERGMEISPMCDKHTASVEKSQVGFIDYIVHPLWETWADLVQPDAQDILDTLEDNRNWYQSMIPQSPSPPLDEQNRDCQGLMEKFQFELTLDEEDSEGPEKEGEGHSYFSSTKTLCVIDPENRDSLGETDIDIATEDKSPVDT
Ubiquitin carboxyl-terminal hydrolase 1 (Homo sapiens), sequence (O94782 whole entry, looked up): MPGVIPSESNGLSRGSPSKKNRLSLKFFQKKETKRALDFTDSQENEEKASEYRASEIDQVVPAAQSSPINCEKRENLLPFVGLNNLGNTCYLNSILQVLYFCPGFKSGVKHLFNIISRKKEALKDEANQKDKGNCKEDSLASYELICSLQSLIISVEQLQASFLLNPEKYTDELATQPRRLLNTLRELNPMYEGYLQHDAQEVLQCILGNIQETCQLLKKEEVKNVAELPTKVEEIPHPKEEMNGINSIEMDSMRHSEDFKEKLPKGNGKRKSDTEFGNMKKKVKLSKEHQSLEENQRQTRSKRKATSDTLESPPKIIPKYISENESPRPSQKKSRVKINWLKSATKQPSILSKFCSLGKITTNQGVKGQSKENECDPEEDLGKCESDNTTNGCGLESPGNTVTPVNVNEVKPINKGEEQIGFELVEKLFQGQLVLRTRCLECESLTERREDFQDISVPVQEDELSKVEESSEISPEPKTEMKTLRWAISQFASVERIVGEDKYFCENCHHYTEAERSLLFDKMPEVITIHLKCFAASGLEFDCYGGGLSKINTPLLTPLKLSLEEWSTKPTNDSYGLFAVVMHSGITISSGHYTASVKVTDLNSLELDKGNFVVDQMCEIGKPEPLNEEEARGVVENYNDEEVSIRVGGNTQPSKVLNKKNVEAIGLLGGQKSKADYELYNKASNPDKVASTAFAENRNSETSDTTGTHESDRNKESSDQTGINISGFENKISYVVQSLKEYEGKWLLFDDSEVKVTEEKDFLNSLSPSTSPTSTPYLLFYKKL

SMILES: O=C1c2ccccc2C(Cc2ccnc(F)c2)(Cc2ccnc(F)c2)c2ccccc21
- Potency [1]: 15.8 µM (active)
- Potency [2]: inactive
- Potency [3]: inactive

SMILES: COC(=O)c1ccc([C@H]2Nc3ccc(S(=O)(=O)Nc4cccc(C)c4)cc3[C@H]3C=CC[C@H]32)cc1
- Potency [4]: 25.1 µM (active)
- Potency [5]: inactive
- Potency [6]: 25.1 µM (active)
- Potency [7]: 141 µM (active)
- Potency [8]: 158 µM (active)
- Potency [9]: inactive

SMILES: CCCCCS(=O)(=O)CCCCCCCCCCn1c(-c2ccc(O)cc2)c(C)c2cc(O)ccc21
- Potency [1]: 0.631 µM (active)
- Potency [2]: inactive
- Potency [3]: inactive

SMILES: COc1ccc([N+](=O)[O-])c2c1CCN2C(=O)CC[C@H](N)C(=O)O
- Potency [10]: 4.81 µM (active)
- Potency [11]: > 46 µM
- Potency [12]: inactive
- Potency [13]: inactive
- Potency [14]: inactive
- Potency [15]: inactive
- Potency [3]: inactive

SMILES: CCCCN1CCC[C@@H]1CNC(=O)c1cc(C#N)c2ccccc2c1OC
- Potency [10]: > 46 µM
- Potency [11]: > 46 µM
- Potency [12]: inactive
- Potency [13]: inactive
- Potency [15]: inactive
- Potency [3]: inactive
